Source: PubChem
p53 reactivator: re-activators of mutant p53 | AID 504706 | actives 0.063% (n = 320,000) | Potency, µM (top dose mostly 92.2 µM), for the others: top-dose activity change, positive = activation, usual class: activators | H1299 p53-A138V BP100-luciferase reporter, luminescence, 24 h; note: potency is the fitted concentration of half-maximal effect; % of control where 0% means no effect; nearly all actives have a fitted effect of over 45% in size
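p53-null H1299 cells stably carrying temperature-sensitive p53-A138V and a BP100-luciferase reporter were pinned with compounds (4-point, 1:5 series) and held 24 hrs at 37 deg C. Luminescence was read 10 min after detection reagent.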
Gal4-VP16 FLuc: counter-screen for ROR gamma inhibitors: Gal4-VP16 reporter; actives 3.5% (n = 310,000); Drosophila S2 Gal4-VP16 UAS-luciferase, luminescence, 20 h; AID 2546; Potency, µM (top dose mostly 53.6 µM), for inactives: at the top dose activity, negative = inhibition, usual class: inhibitors;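 note: Gal4-VP16 expression switched on by copper sulfate through the metallothionein promoter; potency is the fitted concentration of half-maximal effect; % is set by controls: 0 for no effect and ±100 for the full control effect; nearly all actives have a fitted effect of over 50% in size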
RORg inh: inhibitors of mouse ROR gamma transcriptional activity. Drosophila S2 Gal4-RORgamma UAS-luciferase reporter, 20 h. P51450. actives 5.4% (n = 310,000). Potency, µM (titrated, usually from 53.6 µM), for inactives: top-dose activity change, negative = inhibition, actives largely listed as inhibitors. AID 2551; note: potency is the fitted concentration of half-maximal effect; % is set by controls: 0 for no effect and ±100 for the full control effect; nearly all actives have a fitted effect of over 60% in size
Target sequence (P51450 whole entry, looked up, the tested form may be a part): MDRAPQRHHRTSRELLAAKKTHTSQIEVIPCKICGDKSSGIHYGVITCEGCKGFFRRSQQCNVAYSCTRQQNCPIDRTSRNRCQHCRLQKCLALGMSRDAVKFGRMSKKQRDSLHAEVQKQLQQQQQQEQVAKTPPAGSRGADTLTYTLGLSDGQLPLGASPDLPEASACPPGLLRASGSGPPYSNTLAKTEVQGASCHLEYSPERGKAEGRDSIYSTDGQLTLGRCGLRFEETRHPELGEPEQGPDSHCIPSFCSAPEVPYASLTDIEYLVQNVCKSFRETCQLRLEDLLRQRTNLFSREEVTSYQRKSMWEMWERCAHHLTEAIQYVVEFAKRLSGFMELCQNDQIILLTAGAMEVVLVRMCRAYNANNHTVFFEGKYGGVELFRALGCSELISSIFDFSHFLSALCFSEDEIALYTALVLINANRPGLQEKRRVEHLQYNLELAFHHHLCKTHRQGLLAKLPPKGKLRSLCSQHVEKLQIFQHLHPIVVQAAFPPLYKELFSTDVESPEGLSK
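Stable Schneider cell line, Gal4 DNA-binding domain fused to ROR gamma, UAS-luciferase. Cmpd 1 hr RT → CuSO4 700 uM final → 20 hr RT → luciferase reagent 10 min → luminescence.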
BRCA1 expr act: BRCA1 expression activation; MCF7-BRCA1-FFLuc reporter, luminescence, 48 h; response scale: scaled: vehicle 0%, 10 µM genistein 100%; Potency, µM (doses to about 46.1 µM), for inactives: at the highest dose activation, most hits filed as activators; actives 1.1% (n = 380,000); note: potency is the fitted concentration of half-maximal effect; nearly all actives have a fitted effect of over 80% in size
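Luminescence from a BRCA1-driven firefly luciferase in MCF7 cells was the read-out, taken 15 min after substrate addition following 48 h compound exposure at 37 °C. Data were normalized to a 10 microM genistein control and DMSO vehicle.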
ELG1 DNA repair: blocks ELG1-dependent DNA repair in HEK293T cells; Potency, µM (doses to about 46.1 µM), without a hit: at the highest dose activity change, negative = inhibition, most hits filed as inhibitors; actives 2.3% (n = 330,000); HEK293T ELG1-luciferase reporter, luminescence, 16 h; DNA damage induced by 5-fluorouridine; AID 504467; note: potency is the fitted concentration of half-maximal effect; % is set by controls: 0 for no effect and ±100 for the full control effect; nearly all actives have a fitted effect of over 55% in size
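Overnight (16 hr) co-exposure of 2,000 cells/well to 5-fluorouridine and compound at 37 °C preceded detection. Luciferase was quantified via ONE-Glo luminescence; loss of signal denotes inhibition.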
Giardia kill: Giardia lamblia killing; activity change, % at 7.66 µM, hits read low; Giardia lamblia trophozoite viability; actives 0.15% (n = 340,000); in the data active = activity change below about -80%; inconclusive = between about -30% and that limit;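 note: parasites exposed to compound for two days anaerobically before the ATP read; % is set by controls: 0 for no effect and ±100 for the full control effect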
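Luminescence from cellular ATP indicates surviving trophozoites (100 cells/well) following 48 hrs anaerobic compound treatment at 37 deg C; signal develops 15-30 min at room temperature.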
* hit, by the source's call; ? = inconclusive; / = not tested or not shown; [ ] = another dose, or the depositor's remark. Rows were chosen to be rich in hits. Some 7.6% of all compounds tested hit in one or more screens of this group. Unless noted, calls come from the whole dose curve; as a rule, active = well fitted curve in the direction sought with a large enough effect; inconclusive = small, poorly fitted or top-dose-only effect, or another doubt; inactive = no such curve, though single readings can be large; an effect the other way counts as inactive or inconclusive.

SMILES | p53 reactivator | Gal4-VP16 FLuc | RORg inh | BRCA1 expr act | ELG1 DNA repair | Giardia kill
COc1ccc(CN(C)S(=O)(=O)c2nnc(NC(=O)c3ccc(C)cc3)s2)cc1OC | -4.5% | 3.0% | 2.8% | 0.7% | 3.3% | -14.8
Cc1ccc(S(=O)(=O)CNC(=O)c2ccccc2)cc1 | ? | -21.2% | ? | 1.0% | 11.2% | 10.7
Nc1nc(-c2ccccc2)c(-c2ccccc2)s1 | -7.0% | -0.7% | -27.1% | -34.7% | 22.3% | -6.0
O=S(=O)(c1ccccc1F)N1CCC(c2nc3ccccc3[nH]2)CC1 | -2.5% | 3.5% | 20.6% | -17.2% | ? | 14.0
CCOC(=O)C1=C(C)NC(=S)NC1c1cc(C)sc1C (configuration not stated) | 1.5% | -3.2% | 0.1% | -1.6% | -13.3% | 19.9
COC(=O)C1CCCCN1C(=O)c1cc(COc2cccc3cnccc23)on1 (configuration not stated) | -50.7% | ? | -28.6% | / | 1.46µM* | /
S=c1[nH]nc(-c2ccccn2)n1/N=C/c1ccc(-c2ccccc2Cl)o1 | 5.5% | -4.4% | 8.91µM* | -13.2% | ? | ?
CCn1cnc2c1c(=O)[nH]c(=O)n2Cc1ccccc1 | 2.5% | 8.7% | 7.9% | -6.9% | ? | -1.2
COc1ccc(CNC(=O)C(C)Sc2ccc(C)cc2)cc1 (configuration not stated) | -0.7% | -10.8% | 4.8% | 5.7% | -3.8% | -20.5
O=C(CSc1nnc(-c2cccnc2)n1-c1ccccc1)Nc1ccccc1 | -1.5% | 12.7% | -14.5% | -1.7% | -23.2% | 3.5
N#C/C(=C/c1cccn1-c1cccc(C(=O)O)c1)c1ccc(F)cc1 | 6.9% | -2.2% | 20.9% | 18.4% | -12.5% | 21.9
N/C(=N\OC(=O)c1ccccc1Cl)c1ccccn1 | -6.1% | 14.1µM* | 6.31µM* | -44.8% | ? | -24.9
CCc1ccc(N2CC(C(=O)N/N=C/c3ccccc3OC)CC2=O)cc1 (configuration not stated) | 14.4% | -6.5% | 3.1% | -23.9% | 7.2% | 6.4
CCCCCCC1/C(=N/O)CCC1C(=O)OC (configuration not stated) | -4.5% | -0.2% | 4.6% | 1.4% | -12.7% | 4.3
Cc1cc(C(=O)COC(=O)Cc2c(F)cccc2Cl)c(C)n1C | / | / | / | 5.01µM* | / | /
CCCCCN1N=C(C)CC1=O | 19.6% | 18.4% | -15.7% | -7.1% | 22.7% | 7.0
CCCCNC(=O)c1ccc2c(OCC)n(CCCC)nc2c1 | -3.7% | 1.1% | 15.3% | -1.3% | -12.8% | -12.3
Nc1ccc2nc(-c3ccccc3)[nH]c2c1 | 8.5% | ? | 12.6µM* | 96.8% | ? | -5.5
O=C(NCCCN1CCCC1=O)c1cc(-c2ccc(F)cc2)nc2ccccc12 | -1.3% | / | / | 14.0% | 18.3µM* | 31.8
O=S(=O)(c1ccc(NC(=S)N2CCCCC2)cc1)N1CCCCC1 | / | / | / | -11.1% | / | /
CC(C)C(C(=O)NCc1ccccc1)N(CC1CCCO1)C(=O)CNS(=O)(=O)c1ccccc1 (configuration not stated) | -1.1% | 2.4% | -21.8% | -7.2% | 7.8% | 2.9
O=C(c1[nH]nc2c1CCc1ccccc1-2)N1CCN(Cc2ccc3c(c2)OCO3)CC1 | 1.1% | -10.6% | ? | -26.5% | 9.2µM* | -3.4
COc1ccc(N2CCC(CNC(=S)Nc3cc(C)cc(C)c3)C2)cc1 (configuration not stated) | 1.5% | -17.1% | 32.5% | -66.7% | ? | 12.0
COc1cc2cc(CN(Cc3cccs3)C(=S)Nc3cccc(C)c3)c(=O)[nH]c2cc1OC | -5.2% | ? | -0.4% | / | 7.31µM* | /
CCc1ccc(NC(=S)/N=C(\N)Nc2nc(C)c3cc(CC)ccc3n2)cc1 | -0.9% | 7.08µM* | 1.12µM* | -14.8% | -28.7% | -12.6
SMILES | p53 reactivator | Gal4-VP16 FLuc | RORg inh | BRCA1 expr act | ELG1 DNA repair | Giardia kill
COc1ccc(/C=N/NC(=S)Nc2cc(C(F)(F)F)ccc2Cl)cc1 | 4.7% | 3.98µM* | 0.355µM* | -15.0% | 27.3% | -9.9
COc1ccc(NC(=O)C2(C)Cc3c(-c4ccc5c(c4)OCO5)ccnc3O2)cc1 (configuration not stated) | / | / | / | 0.0% | / | /
O=C(N/N=C/c1ccccn1)c1cc(-c2ccccc2Cl)n[nH]1 | 23.1% | -2.7%[10 µM] | 15.8µM* | 3.7% | 2.7% | ?
CCOC(=O)c1cnc2ccc(OCC)cc2c1NCc1ccccc1 | -2.1% | 5.01µM* | 2.82µM* | -64.7% | ? | 4.6
COc1cc(CC(=O)Nc2ccc3nc(SC)sc3c2)cc(OC)c1OC | -6.6% | -4.5% | 22.1% | -28.7% | ? | -1.3
CC(=O)Nc1ccc2nc3ccccc3nc2c1 | 13.8% | -13.3% | -21.9% | 5.62µM* | ? | 5.1
CN1C[N+]([O-])=C(c2ccccc2)C1(C)C | 3.7% | 9.8% | -13.4% | 7.2% | -1.7% | -17.4
CC(=O)Nc1ccc(NC(=O)Nc2ccc3c(c2)N(C)C(=O)CS3)cc1 | -5.4% | -7.7% | 26.2% | -3.4% | ? | 4.2
COc1ccc2[nH]c3c(Cl)ncnc3c2c1 | 12.7% | 3.4% | ? | 23.8% | -15.5% | -12.9
O=C(/C=C/c1ccccc1)Nc1ncn[nH]1 | -32.5% | ? | 14.1µM* | -80.6% | ? | -10.9
O=C(C[n+]1cc(-c2ccc(F)cc2)n2c1CCC2)c1cccs1 | 20.5% | 16.6% | 45.2% | 2µM* | ? | -11.4
COc1cc(/C=N/Nc2ccc(C(=O)O)cc2)ccc1O | -0.9% | 2.24µM* | 2.82µM* | -27.2% | ? | -2.9
CNC(=O)c1[nH]cnc1C(=O)Nc1ccccc1 | 26.0% | / | / | -4.3% | ? | -11.6
S=C1NC[C@H](CC2CCCCC2)N1CC1CCCCC1 | 1.6% | 5.01µM* | 0.891µM* | -35.1% | ? | 17.1
O=C(C1CCC1)N1CCc2cc(S(=O)(=O)Nc3ccc4c(c3)OCCO4)ccc21 | 2.6% | 20µM* | ? | -21.9% | -12.9% | 9.3
CC(C(=O)Nc1ccccc1C(=O)N1CCCC1)n1nnc2ccccc21 (configuration not stated) | 0.8% | 20.7% | 35.6% | 1.1% | 12.4% | -4.7
COc1ccc(/C=N/n2c(=S)n(C)c3ccccc32)cc1OC | -1.4% | 5.7% | -25.5% | -27.9% | -24.6% | 10.9
COc1cc([N+](=O)[O-])cc(/C=N/NC(=O)c2cc(C)nc3ccccc23)c1O | 11.4% | 12.6µM* | 5.62µM* | -41.8% | 0.0% | -6.5
CO/N=C(\Cn1ncc(N2CCOCC2)c(Br)c1=O)c1ccc(Cl)cc1 | -3.3% | 0.2% | 31.4% | -9.9% | -7.2% | -10.1
CCOC(=O)c1sc2nc(C)nc(NCc3ccc(Cl)cc3)c2c1C | -3.6% | -8.8% | ? | -50.3% | 11.6µM* | -18.0
